# Sampled rows, rich in hits. Any-hit rate of the full collection: about 3.6%.
# TDP43 rescue: TDP-43 toxicity inhibition in yeast; 1.8% of 410,000 active; Potency, µM (doses to about 46.1 µM), usual class: activators; AID 652104; TDP-43 expressing yeast growth rescue, BacTiter-Glo, 24 h; also: nearly all actives have a fitted effect of over 50% in size
#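 Cell-based yeast growth screen: TDP-43 expression induced in galactose, inoculum OD600=0.02 after raffinose pregrowth to mid-log. Read-out BacTiter-Glo luminescence at 24 hr, 30 deg C; inhibition of toxicity seen as signal increase.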
# FUS yeast rescue: rescues growth of FUS-expressing yeast; S. cerevisiae FUS-expressing, growth rescue, OD600, 24 h; Potency, µM (highest dose often 76.6 µM), usual class: activators; 0.24% of 390,000 active; AID 1347120; also: nearly all actives have a fitted effect of over 55% in size
#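 Yeast expressing FUS under galactose induction, OD 0.005 in 2% galactose medium; compounds in a dilution series, 24 h at 30C. Growth rescue by absorbance at 600 nm; CP55940 positive control, DMSO negative.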
# Abeta rescue: restores growth of yeast expressing A-beta42 peptide | yeast expressing A-beta42, growth rescue, OD600, 48 h; response scale: 0% DMSO, 100% iron-clioquinol control | Potency, µM (series often up to 46.1 µM), hits mostly activators | 0.063% of 410,000 active; also: nearly all actives have a fitted effect of over 55% in size
#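 Yeast A-beta toxicity model in growth medium with pinned compounds, 48 h at 30 C; growth read as absorbance at 600 nm. Normalized to FeCl3/clioquinol equimolar mix (positive) and DMSO (negative).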
# aSyn yeast inh: alpha-synuclein toxicity inhibition in yeast. Yeast expressing alpha-synuclein, growth rescue, BacTiter-Glo, 24 h. Potency, µM (titrated, usually from 46.1 µM), actives largely listed as activators. 0.14% of 370,000 active. AID 652106; also: nearly all actives have a fitted effect of over 65% in size
#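 Galactose-induced alpha-syn yeast (OD600=0.02, raffinose-pregrown) + pinned cpd, 24 hr, 30 deg C; growth by BacTiter-Glo luminescence. Growth restoration scores as activation.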
# MmCpn inh: M. maripaludis TRiC chaperonin inhibition; purified Mm-Cpn ATPase, ADP Transcreener TR-FRET; AID 504842; 0.031% of 330,000 active; Potency, µM (top dose mostly 76.9 µM), hits mostly inhibitors; also: nearly all actives have a fitted effect of over 80% in size
#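 TR-FRET (320 nm excitation; 590 and 665 nm emission) reports ADP made from 10 uM ATP by 25 nM enzyme; compounds were preincubated 10 min, reaction run 30 min, both at 37°C.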
# ClpP mod: qHTS Assay for Activators of ClpP | purified B. subtilis ClpP, FRET peptide cleavage, 20 min | ATP-dependent Clp protease proteolytic subunit (Bacillus subtilis (strain 168)), P80244 | 1.9% of 340,000 active | Potency, µM (highest dose often 57.5 µM) | AID 651965, 2013; active = well fitted falling curve with a large enough effect; inconclusive = small, poorly fitted or top-dose-only effect; inactive = no such curve, though single readings can be large or run the other way; also: the source files actives as falling curves though it sought activators and does not explain the sign; nearly all actives have a fitted effect of over 65% in size
# Target sequence (P80244 whole entry, looked up): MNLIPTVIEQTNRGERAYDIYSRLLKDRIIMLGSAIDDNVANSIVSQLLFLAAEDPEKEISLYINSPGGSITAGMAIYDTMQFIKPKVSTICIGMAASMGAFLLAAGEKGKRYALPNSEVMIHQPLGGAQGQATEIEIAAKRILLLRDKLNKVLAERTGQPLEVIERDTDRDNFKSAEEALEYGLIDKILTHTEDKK
#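 FRET quenching reversal measured ClpP activation: 10 microg/mL B. subtilis ClpP at pH 8 with the FRET-FV decapeptide, read at 430 nm after 320 nm excitation. The 20-min minus 0-min signal was scaled between DMSO/no-enzyme wells and ADEP (5.8 microM final).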
# Hits are given with their value; n = inactive; u = inconclusive; x = not tested or not shown; ! = not active in a repeat; [ ] = remark or other dose. Unless noted, calls follow the shape of the dose curve; as a rule, active = well fitted curve in the direction sought with a large enough effect; inconclusive = small, poorly fitted or top-dose-only effect, or another doubt; inactive = no such curve, though single readings can be large; an effect the other way counts as inactive or inconclusive.
SMILES,TDP43 rescue,FUS yeast rescue,Abeta rescue,aSyn yeast inh,MmCpn inh,ClpP mod
CCn1nnnc1Sc1nc(C)nc2scc(-c3ccccc3)c12,x,x,x,n,x,n
CCN1CCN(C(=O)c2ccc(C(F)(F)F)cc2)CC1,n,n,n,n,n,x
CCCC(=O)N(C)c1ccc(/C=C2\C=Cc3ccccc32)cc1,x,x,x,n,x,n
O=C(NCc1cccs1)c1cccnc1Cl,n,n,n,n,n,n
Cc1cc(C(=O)Nc2c(C)nc3ccccn3c2=O)ccc1[N+](=O)[O-],n,n,n,x,x,n
CN(C(=O)CSc1nc(-c2ccccc2)cn1N)C(c1ccccc1)c1ccccc1,n,31.6µM,n,n,n,n
O=C(O)c1cccc(Oc2ccc([N+](=O)[O-])cc2)c1,18µM,n,n,n,n,n
Cc1oc2c(CN3CCCCC3)c(O)ccc2c(=O)c1-c1ccc(Br)cc1,n,n,n,n,n,x
Cc1cccc(C(=O)Nc2cccc(OCc3cc(=O)n4cccc(C)c4n3)c2)c1,n,n,n,x,x,n
COCCn1c(=NC(=O)c2ccc(S(=O)(=O)N3CCCc4ccccc43)cc2)sc2cc(S(C)(=O)=O)ccc21,n,x,n,n,n,n
O=C(Cc1ccccc1)Nc1cccc(-c2nc3ncccc3o2)c1,n,n,n,n,n,28µM
C=CCOC(=O)COc1ccc2c(C)c(C)c(=O)oc2c1C,u,n,n,n,n,16µM
COc1ccc(CN(Cc2ccccc2)C(C)=O)cc1COc1ccc(NC(C)=O)cc1,x,x,x,n,x,n
COc1cc2nc(NC3CCN(Cc4ccccc4)CC3)nc(N3CCCN(C)CC3)c2cc1OC,x,x,x,n,x,n
COc1c(Br)cc2c(C)c(C(=O)O)oc2c1Br,n,x,n,n,n,n
Cc1ccccc1NC(=O)CCNC(=O)Cn1ccc2ccccc2c1=O,n,n,n,x,x,n
Cc1c(Cl)cccc1NC(=O)CN1C(=O)CSc2ccc(S(=O)(=O)N3CCCC3)cc21,n,n,n,x,x,n
COc1cccc(S(=O)(=O)NCc2ccc3c(c2)OCO3)c1,n,n,n,n,n,n
Cc1ccc(/C=N/NC(=S)N2CCOCC2)cc1,22µM,x,u,n,n,n
Cc1ccn2c(=O)nc(SCC(=O)Nc3cccc4ccccc34)nc2c1,n,22µM,n,n,n,x
COC(=O)c1ccccc1NC(=O)Oc1ccc(C(C)C)cc1,n,n,n,n,n,32µM
CC(=O)c1ccc(NC(=O)c2nc(-c3ccccc3)n(-c3ccc(C)cc3)n2)cc1,18µM,u,n,x,x,n
CCOc1ccccc1C(=O)Nc1cc2c(cc1N1CCCCC1)n(C)c(=O)n2C,32µM,n,n,x,x,u
O=c1cc(N2CCN(c3ccnc4cc(Cl)ccc34)CC2)[nH]c(=O)n1C1CCCCC1,x,n,x,x,x,x
COc1ccc([N+](=O)[O-])cc1NC(=O)C(C)OC(=O)C1CCCC1 (centres undefined),n,n,n,n,n,n
SMILES,TDP43 rescue,FUS yeast rescue,Abeta rescue,aSyn yeast inh,MmCpn inh,ClpP mod
O=C(O)c1cccc(COc2ccccc2Cl)c1,n,n,n,n,n,n
CC(C)(C)OC(=O)COc1cc(OCC(=O)OC(C)(C)C)c2c(=O)cc(-c3ccccc3)oc2c1,n,32µM,n,n,n,u
CCCCCCC(=O)Nc1ccc(C(=O)N/N=C/c2cccnc2)cc1,n,28.2µM,n,n,n,n
O=C(COc1ccc([N+](=O)[O-])cc1)N(Cc1ccccc1)Cc1ccccc1,n,x,n,n,n,31.6µM
CC(C)c1nc2ccc(C(=O)NC(C)c3ccccc3)cc2o1 (centres undefined),n,n,n,x,x,n
C[C@@H]1CCN(C2CC2)S(=O)(=O)c2ccc(N3CCC[C@H]3CO)cc2O1,x,n,x,x,x,x
C#CCNC(=O)C[C@H]1C[C@@]2(C(=O)OC)C(=C[C@H](C3CCCC3)O[C@@H]2C)N(CCC2=CCCCC2)C1=O,x,n,x,x,x,x
CCC(C)Sc1nc2ccccc2c(=O)[nH]1 (centres undefined),u,n,n,n,n,25.1µM
CN(C)c1cc(NC(=O)CNC(C)(C)C)c2ccccc2n1,n,n,n,n,n,n
COc1ccc2c(c1)c1nnc(SCC(=O)N3C(C)CCCC3C)nc1n2C (centres undefined),14µM,n,n,n,n,n
Cc1ccccc1Cc1c(C)nc2nc(SCC(=O)NCCc3ccc(Cl)cc3)nn2c1C,32µM,n,n,x,x,n
COc1cc(O)c([C@@H](CC(=O)N2CC(C)CC(C)C2)c2ccc3c(c2)OCO3)c(OC)c1 (some centres undefined),x,25µM,x,x,x,x
O=C(COC(=O)C1(c2ccc(F)cc2)CCCC1)NCc1ccc2c(c1)OCO2,u,n,n,n,n,n
CCc1cc2c(NCc3ccccc3)nc(C)nc2s1,u,n,n,n,n,n
COc1cccc2sc(NC(=O)c3ccc4c(c3)OCCO4)nc12,n,n,n,x,x,n
O=C(Nc1ccc(F)cc1)[C@H](CSCc1ccccc1)N1Cc2ccccc2C1=O,n,n,n,x,x,n
O=C(COC(=O)c1ccc2ccccc2c1O)NCC(F)(F)F,n,n,n,n,n,n
O=C(NCc1ccccc1)c1nccnc1CO,n,n,n,n,n,16µM
Nc1ccccc1C(=O)NCc1ccccc1,n,n,n,n,n,28µM
NC(=O)c1cc([N+](=O)[O-])ccc1NCc1cccc2ccccc12,n,n,n,n,n,n
CC(=O)Nc1ccc(S(=O)(=O)NCCC(=O)OC(C)C(=O)c2ccc(C)cc2)cc1 (centres undefined),n,n,n,n,n,n
O=C(Cc1ccccc1)N(Cc1cccnc1)c1nc2c(F)cc(F)cc2s1,18µM,n,n,x,x,n
Cc1ccc(CNC(=O)CCC(=O)Nc2nnc(C3CCCCC3)s2)cc1,n,n,n,n,n,28.2µM
CN(C)c1ccc(/C=C/c2nc3ccccc3o2)cc1,x,x,x,n,x,u
CCOc1ccccc1NC(=O)CSc1nccn1-c1cccc(C)c1,17.8µM,n,n,n,x,n
O=C(COc1ccccc1)Nc1nnc(-c2ccc(F)cc2)o1,u,n,u,18µM,n,n
O=C(Cc1ccccc1)Nc1cccc(-c2nc3cccnc3s2)c1,n,n,n,x,x,35µM
CCc1ccc(S(=O)(=O)c2n[nH]n3c2nc(=O)c2ccccc23)cc1,n,n,n,n,n,32µM
O=C(COCc1cc(-c2cccs2)on1)N1CCN(c2ccc(F)cc2)CC1,16µM,n,n,x,x,n

# Screening results: PubChem BioAssay, National Center for Advancing Translational Sciences (NCATS)
